Laboratory results reported in publication PMC7862700, “An all-to-all approach to the identification of sequence-specific readers for epigenetic DNA modifications on cytosine”.

Assays:
Assay in all cases: DAPPL (digital affinity profiling via proximity ligation, sequencing); 10 mM Tris-HCl pH 7.5, 50 mM NaCl, 1 mM DTT, 4% glycerol, room temperature, 30 min; GST-TFs on glutathione beads, 16-mer random dsDNA library, 0.1% formaldehyde crosslink after washing; high values mean tight binding
Conditions in all cases: protein: recombinant; tags: N-terminal GST; dsDNA, one strand shown
FLI1 = target: T1, FLI1 (Homo sapiens, UniProt Q01543 1-452)
T1 sequence: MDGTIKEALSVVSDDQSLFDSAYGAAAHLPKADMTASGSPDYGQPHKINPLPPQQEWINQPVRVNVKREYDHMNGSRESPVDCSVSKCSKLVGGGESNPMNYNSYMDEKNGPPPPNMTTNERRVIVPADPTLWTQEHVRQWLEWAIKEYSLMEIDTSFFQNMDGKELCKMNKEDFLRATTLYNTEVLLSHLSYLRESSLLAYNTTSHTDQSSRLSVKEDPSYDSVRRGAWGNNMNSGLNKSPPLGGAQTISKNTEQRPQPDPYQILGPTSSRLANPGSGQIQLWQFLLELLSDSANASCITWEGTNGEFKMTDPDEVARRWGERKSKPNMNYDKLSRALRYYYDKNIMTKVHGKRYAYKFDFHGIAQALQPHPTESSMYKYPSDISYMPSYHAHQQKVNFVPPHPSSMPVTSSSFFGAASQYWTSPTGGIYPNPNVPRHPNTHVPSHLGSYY
In short: (§1)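 Each value of binding signal is a hexamer's read frequency for a factor divided by the same hexamer's frequency in the tag-only sample. Barcoded, bead-captured GST fusions of human transcription factors made in yeast were pooled with that sample and incubated with 200 nmole of a random double-stranded 16-mer DNA library in Tris/NaCl/DTT/glycerol buffer at room temperature for 30 min. Washing, 0.1% formaldehyde crosslinking, proximity ligation, PCR and Illumina NextSeq500 sequencing followed.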

ELK1 = target: T2, ELK1 (Homo sapiens, UniProt P19419 1-428)
T2 sequence: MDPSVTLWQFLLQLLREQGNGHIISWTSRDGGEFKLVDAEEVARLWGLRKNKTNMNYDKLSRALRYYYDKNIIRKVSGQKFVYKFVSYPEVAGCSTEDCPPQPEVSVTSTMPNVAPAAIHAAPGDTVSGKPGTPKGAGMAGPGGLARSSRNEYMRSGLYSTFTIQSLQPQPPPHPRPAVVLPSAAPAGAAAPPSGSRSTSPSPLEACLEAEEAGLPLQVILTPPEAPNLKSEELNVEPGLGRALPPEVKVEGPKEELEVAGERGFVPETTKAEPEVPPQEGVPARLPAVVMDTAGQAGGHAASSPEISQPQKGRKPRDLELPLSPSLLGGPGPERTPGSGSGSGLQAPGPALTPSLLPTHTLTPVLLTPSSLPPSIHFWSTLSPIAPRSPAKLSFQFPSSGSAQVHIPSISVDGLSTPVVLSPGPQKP
In short: as §1

GABPA = target: T3, GABPA (Homo sapiens, UniProt Q06546 1-454)
T3 sequence: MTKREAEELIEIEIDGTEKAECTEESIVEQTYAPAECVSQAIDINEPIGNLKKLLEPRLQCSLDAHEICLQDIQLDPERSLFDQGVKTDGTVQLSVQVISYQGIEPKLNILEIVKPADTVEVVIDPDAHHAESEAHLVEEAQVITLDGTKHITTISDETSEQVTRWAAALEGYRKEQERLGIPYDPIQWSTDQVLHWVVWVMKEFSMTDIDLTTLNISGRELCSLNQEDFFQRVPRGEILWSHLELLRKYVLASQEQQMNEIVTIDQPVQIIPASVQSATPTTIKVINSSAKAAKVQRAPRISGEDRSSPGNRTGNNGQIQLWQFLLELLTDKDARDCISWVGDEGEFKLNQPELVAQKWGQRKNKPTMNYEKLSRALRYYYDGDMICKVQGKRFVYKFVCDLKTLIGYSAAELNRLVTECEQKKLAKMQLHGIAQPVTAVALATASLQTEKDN
In short: as §1

ERG = target: T4, ERG (Homo sapiens, UniProt P11308 1-479)
T4 sequence: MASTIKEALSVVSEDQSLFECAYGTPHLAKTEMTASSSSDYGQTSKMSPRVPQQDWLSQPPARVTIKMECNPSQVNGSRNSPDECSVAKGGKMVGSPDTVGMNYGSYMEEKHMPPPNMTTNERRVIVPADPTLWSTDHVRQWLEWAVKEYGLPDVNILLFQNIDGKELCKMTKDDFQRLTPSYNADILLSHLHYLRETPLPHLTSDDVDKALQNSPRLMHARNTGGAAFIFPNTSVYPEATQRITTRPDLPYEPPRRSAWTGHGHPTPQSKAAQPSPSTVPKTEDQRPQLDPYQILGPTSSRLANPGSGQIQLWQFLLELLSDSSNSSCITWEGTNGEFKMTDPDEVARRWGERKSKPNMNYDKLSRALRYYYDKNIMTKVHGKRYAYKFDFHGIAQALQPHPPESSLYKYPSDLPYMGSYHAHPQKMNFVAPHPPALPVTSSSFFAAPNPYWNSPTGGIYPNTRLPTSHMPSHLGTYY
In short: as §1

ELF1 = ELF1 (Homo sapiens, UniProt P32519 1-619)
Chain of ELF1 (P32519 whole entry): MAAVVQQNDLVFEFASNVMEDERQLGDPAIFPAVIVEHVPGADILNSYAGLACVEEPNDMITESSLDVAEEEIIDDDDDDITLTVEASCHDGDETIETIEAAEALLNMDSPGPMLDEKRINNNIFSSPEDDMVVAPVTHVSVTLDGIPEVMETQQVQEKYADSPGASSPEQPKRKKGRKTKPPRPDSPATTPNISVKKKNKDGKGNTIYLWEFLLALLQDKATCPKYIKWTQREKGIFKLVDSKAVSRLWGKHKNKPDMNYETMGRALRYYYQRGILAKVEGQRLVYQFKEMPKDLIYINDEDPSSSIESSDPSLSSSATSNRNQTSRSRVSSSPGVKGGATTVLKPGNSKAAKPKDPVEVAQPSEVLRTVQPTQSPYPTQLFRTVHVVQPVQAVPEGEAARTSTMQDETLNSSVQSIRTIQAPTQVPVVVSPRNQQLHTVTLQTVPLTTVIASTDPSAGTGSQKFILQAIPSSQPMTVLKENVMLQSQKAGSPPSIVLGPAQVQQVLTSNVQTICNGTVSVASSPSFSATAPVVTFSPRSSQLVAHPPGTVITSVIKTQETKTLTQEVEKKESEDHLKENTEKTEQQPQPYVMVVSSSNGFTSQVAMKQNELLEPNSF
In short: as §1

EHF = target: T5, EHF (Homo sapiens, UniProt Q9NZC4 1-300)
T5 sequence: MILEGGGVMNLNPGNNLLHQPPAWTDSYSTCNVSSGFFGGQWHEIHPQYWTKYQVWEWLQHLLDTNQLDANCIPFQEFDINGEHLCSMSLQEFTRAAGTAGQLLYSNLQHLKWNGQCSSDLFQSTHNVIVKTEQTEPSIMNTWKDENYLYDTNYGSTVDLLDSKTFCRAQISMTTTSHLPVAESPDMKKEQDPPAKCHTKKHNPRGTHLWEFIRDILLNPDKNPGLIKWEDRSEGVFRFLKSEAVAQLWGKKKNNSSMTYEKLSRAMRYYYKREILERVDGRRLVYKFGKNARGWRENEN
In short: as §1

SPI1 [1] = target: SPI1 (Homo sapiens, UniProt P17947 1-270)
In short: as §1

SPIB = SPIB (Homo sapiens, UniProt Q01892 1-262)
Chain of SPIB (Q01892 whole entry): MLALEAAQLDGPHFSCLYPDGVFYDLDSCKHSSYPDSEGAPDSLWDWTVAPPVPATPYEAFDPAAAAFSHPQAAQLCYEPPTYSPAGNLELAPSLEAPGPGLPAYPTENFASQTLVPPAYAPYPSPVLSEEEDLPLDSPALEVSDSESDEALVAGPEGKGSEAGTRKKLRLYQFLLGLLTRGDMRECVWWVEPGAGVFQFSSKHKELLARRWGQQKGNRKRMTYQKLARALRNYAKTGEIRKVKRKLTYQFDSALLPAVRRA
In short: as §1

ELK3 = target: T6, ELK3 (Homo sapiens, UniProt P41970 1-407)
T6 sequence: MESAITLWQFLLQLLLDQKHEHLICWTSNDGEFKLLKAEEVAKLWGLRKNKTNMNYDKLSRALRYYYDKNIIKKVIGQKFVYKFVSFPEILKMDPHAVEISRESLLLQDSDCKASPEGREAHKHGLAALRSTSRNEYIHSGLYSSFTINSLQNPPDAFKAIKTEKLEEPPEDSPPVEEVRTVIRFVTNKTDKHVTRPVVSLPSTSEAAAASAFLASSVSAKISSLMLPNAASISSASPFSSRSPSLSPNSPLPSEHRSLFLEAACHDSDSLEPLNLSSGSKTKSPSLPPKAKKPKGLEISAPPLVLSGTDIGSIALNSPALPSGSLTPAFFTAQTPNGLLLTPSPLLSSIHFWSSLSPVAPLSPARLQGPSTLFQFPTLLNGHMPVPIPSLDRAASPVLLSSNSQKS
In short: as §1

SPI1 [2] = target: SPI1 (Homo sapiens, UniProt P17947 1-270); remark: listed apart in the source
In short: as §1

Row | Sequence | binding signal (FLI1) | binding signal (ELK1) | binding signal (GABPA) | binding signal (ERG) | binding signal (ELF1) | binding signal (EHF) | binding signal (SPI1 [1]) | binding signal (SPIB) | binding signal (ELK3) | binding signal (SPI1 [2])
1 | ATTTCC | 3.94 fold enrichment (6-mer frequency, TF over GST control) | 3.9 fold enrichment (6-mer frequency, TF over GST control) | 3.59 fold enrichment (6-mer frequency, TF over GST control) | 5.18 fold enrichment (6-mer frequency, TF over GST control) | 3.51 fold enrichment (6-mer frequency, TF over GST control) | 4.16 fold enrichment (6-mer frequency, TF over GST control) | 3.71 fold enrichment (6-mer frequency, TF over GST control) | 4.18 fold enrichment (6-mer frequency, TF over GST control) | 4.09 fold enrichment (6-mer frequency, TF over GST control) | 
2 | CTAAGA | 1.21 fold enrichment (6-mer frequency, TF over GST control) | 1.22 fold enrichment (6-mer frequency, TF over GST control) | 1.16 fold enrichment (6-mer frequency, TF over GST control) | 1.17 fold enrichment (6-mer frequency, TF over GST control) | 1.18 fold enrichment (6-mer frequency, TF over GST control) | 1.26 fold enrichment (6-mer frequency, TF over GST control) |  | 1.24 fold enrichment (6-mer frequency, TF over GST control) | 1.18 fold enrichment (6-mer frequency, TF over GST control) | 1.15 fold enrichment (6-mer frequency, TF over GST control)
3 | CTTCCT | 3.11 fold enrichment (6-mer frequency, TF over GST control) | 2.94 fold enrichment (6-mer frequency, TF over GST control) | 2.95 fold enrichment (6-mer frequency, TF over GST control) | 3.65 fold enrichment (6-mer frequency, TF over GST control) | 3.01 fold enrichment (6-mer frequency, TF over GST control) | 3.28 fold enrichment (6-mer frequency, TF over GST control) | 5.09 fold enrichment (6-mer frequency, TF over GST control) | 3.4 fold enrichment (6-mer frequency, TF over GST control) | 3.04 fold enrichment (6-mer frequency, TF over GST control) | 
4 | GATTCT | 1.28 fold enrichment (6-mer frequency, TF over GST control) | 1.22 fold enrichment (6-mer frequency, TF over GST control) | 1.29 fold enrichment (6-mer frequency, TF over GST control) | 1.21 fold enrichment (6-mer frequency, TF over GST control) | 1.26 fold enrichment (6-mer frequency, TF over GST control) | 1.26 fold enrichment (6-mer frequency, TF over GST control) |  | 1.27 fold enrichment (6-mer frequency, TF over GST control) | 1.33 fold enrichment (6-mer frequency, TF over GST control) | 1.3 fold enrichment (6-mer frequency, TF over GST control)
5 | AACTCG | 1.41 fold enrichment (6-mer frequency, TF over GST control) | 1.33 fold enrichment (6-mer frequency, TF over GST control) | 1.4 fold enrichment (6-mer frequency, TF over GST control) | 1.32 fold enrichment (6-mer frequency, TF over GST control) | 1.39 fold enrichment (6-mer frequency, TF over GST control) | 1.28 fold enrichment (6-mer frequency, TF over GST control) |  | 1.37 fold enrichment (6-mer frequency, TF over GST control) | 1.24 fold enrichment (6-mer frequency, TF over GST control) | 1.4 fold enrichment (6-mer frequency, TF over GST control)
6 | TCCTTG | 1.25 fold enrichment (6-mer frequency, TF over GST control) | 1.31 fold enrichment (6-mer frequency, TF over GST control) | 1.25 fold enrichment (6-mer frequency, TF over GST control) | 1.35 fold enrichment (6-mer frequency, TF over GST control) | 1.25 fold enrichment (6-mer frequency, TF over GST control) | 1.32 fold enrichment (6-mer frequency, TF over GST control) |  | 1.41 fold enrichment (6-mer frequency, TF over GST control) | 1.29 fold enrichment (6-mer frequency, TF over GST control) | 1.31 fold enrichment (6-mer frequency, TF over GST control)
7 | ATGTTA | 1.24 fold enrichment (6-mer frequency, TF over GST control) | 1.25 fold enrichment (6-mer frequency, TF over GST control) | 1.26 fold enrichment (6-mer frequency, TF over GST control) | 1.22 fold enrichment (6-mer frequency, TF over GST control) | 1.22 fold enrichment (6-mer frequency, TF over GST control) | 1.23 fold enrichment (6-mer frequency, TF over GST control) |  | 1.17 fold enrichment (6-mer frequency, TF over GST control) | 1.15 fold enrichment (6-mer frequency, TF over GST control) | 1.13 fold enrichment (6-mer frequency, TF over GST control)
8 | AACACA | 1.32 fold enrichment (6-mer frequency, TF over GST control) | 1.32 fold enrichment (6-mer frequency, TF over GST control) | 1.33 fold enrichment (6-mer frequency, TF over GST control) | 1.32 fold enrichment (6-mer frequency, TF over GST control) | 1.39 fold enrichment (6-mer frequency, TF over GST control) | 1.38 fold enrichment (6-mer frequency, TF over GST control) |  | 1.35 fold enrichment (6-mer frequency, TF over GST control) | 1.26 fold enrichment (6-mer frequency, TF over GST control) | 1.27 fold enrichment (6-mer frequency, TF over GST control)
